This note sets out measurements from the supplement of paper PMC8728848.

The full list was thinned out, with the strongest signals kept by preference.

Holding throughout (assay): glycan array binding signal (z-score within array); higher = stronger binding
Test [1] relates to Fuc(a1-2)Gal6S(b1-4)GlcNAc. To be noted: glycan notation: IUPAC condensed, linker removed. The method, boiled down:
(§1)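 The Consortium for Functional Glycomics database supplied 3228 glycan arrays, of which those lacking an available protein sequence were dropped. The binding signal, a within-array Z-score, was averaged across arrays of the same protein sequence and across linkers. Negative scores can be read as non-binding.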

Test [2] concerns Fuc(a1-2)Gal(b1-4)[Fuc(a1-3)]GlcNAc(b1-2)Man(a1-3)[Fuc(a1-2)Gal(b1-4)[Fuc(a1-3)]GlcNAc(b1-2)Man(a1-6)]Man(b1-4)GlcNAc(b1-4)GlcNAc. To be noted: glycan notation: IUPAC condensed, linker removed. The method, boiled down:
as §1

Test [3] concerns Fuc(a1-2)Gal(b1-4)[Fuc(a1-3)]GlcNAc(b1-2)[Fuc(a1-2)Gal(b1-4)[Fuc(a1-3)]GlcNAc(b1-4)]Man(a1-3)[Fuc(a1-2)Gal(b1-4)[Fuc(a1-3)]GlcNAc(b1-2)Man(a1-6)]Man(b1-4)GlcNAc(b1-4)GlcNAc. As to conditions: glycan notation: IUPAC condensed, linker removed. Summed up: as §1
The test system of test [4] is Fuc(a1-2)Gal(b1-4)[Fuc(a1-3)]GlcNAc(b1-3)GalNAc. To be noted: glycan notation: IUPAC condensed, linker removed. Summed up: as §1
Test [5] deals with Fuc(a1-2)Gal(b1-4)[Fuc(a1-3)]GlcNAc. As to conditions: glycan notation: IUPAC condensed, linker removed. The method, boiled down:
as §1

The subject of test [6] is Fuc(a1-2)[Gal(a1-3)]Gal(b1-4)Glc. As to conditions: glycan notation: IUPAC condensed, linker removed. Summed up:
as §1

For test [7], the system named is Fuc(a1-2)[Gal(a1-3)]Gal(b1-4)[Fuc(a1-3)]GlcNAc(b1-3)GalNAc. As to conditions: glycan notation: IUPAC condensed, linker removed. Summed up: as §1
Test [8] deals with Fuc(a1-2)[Gal(a1-3)]Gal. As to conditions: glycan notation: IUPAC condensed, linker removed. Summed up:
as §1

The test system of test [9] is Fuc(a1-2)[Gal(a1-3)]Gal(b1-4)GlcNAc(b1-2)Man(a1-3)[Fuc(a1-2)[Gal(a1-3)]Gal(b1-4)GlcNAc(b1-2)Man(a1-6)]Man(b1-4)GlcNAc(b1-4)[Fuc(a1-6)]GlcNAc. As to conditions: glycan notation: IUPAC condensed, linker removed. The method, boiled down:
as §1

Test [10] deals with Fuc(a1-2)Gal(b1-4)[Fuc(a1-3)]GlcNAc(b1-3)Gal(b1-4)[Fuc(a1-3)]GlcNAc. To be noted: glycan notation: IUPAC condensed, linker removed. Summed up:
as §1

Test [11] relates to Fuc(a1-2)Gal. As to conditions: glycan notation: IUPAC condensed, linker removed. Summed up: as §1
Test [12] relates to Fuc(a1-2)Gal6S(b1-4)Glc6S. To be noted: glycan notation: IUPAC condensed, linker removed. The method, boiled down: as §1
Test [13] deals with Fuc(a1-2)Gal3S(b1-4)GlcNAc. To be noted: glycan notation: IUPAC condensed, linker removed. Summed up:
as §1

The test system of test [14] is Fuc(a1-2)Gal6S(b1-3)GlcNAc. To be noted: glycan notation: IUPAC condensed, linker removed. Summed up:
as §1

The subject of test [15] is Fuc(a1-2)[Gal(a1-3)]Gal(b1-4)GlcNAc(b1-3)[Fuc(a1-2)[Gal(a1-3)]Gal(b1-4)GlcNAc(b1-6)]GalNAc. To be noted: glycan notation: IUPAC condensed, linker removed. Summed up: as §1
The test system of test [16] is Fuc(a1-2)[Gal(a1-4)]Gal(b1-4)GlcNAc. To be noted: glycan notation: IUPAC condensed, linker removed; mutation: R125K. The method, boiled down:
as §1

In test [17] the test system is Fuc(a1-2)Gal(b1-4)[Fuc(a1-3)]GlcNAc(b1-3)Gal(b1-4)[Fuc(a1-3)]GlcNAc(b1-3)Gal(b1-4)[Fuc(a1-3)]GlcNAc. To be noted: glycan notation: IUPAC condensed, linker removed. Summed up: as §1
Test [18] concerns Fuc(a1-2)[Gal(a1-3)]Gal(b1-4)GlcNAc(b1-3)GalNAc. To be noted: glycan notation: IUPAC condensed, linker removed. The method, boiled down:
as §1

Test [19] relates to Fuc(a1-2)Gal6S(b1-4)Glc. As to conditions: glycan notation: IUPAC condensed, linker removed. The method, boiled down:
as §1

Test [20] concerns Fuc(a1-2)[Gal(a1-3)]Gal(b1-3)GlcNAc(b1-2)Man(a1-3)[Fuc(a1-2)[Gal(a1-3)]Gal(b1-3)GlcNAc(b1-2)Man(a1-6)]Man(b1-4)GlcNAc(b1-4)GlcNAc. To be noted: glycan notation: IUPAC condensed, linker removed. Summed up:
as §1

PILRb (Mus musculus), Q2YSF2, sequence (Q2YSF2 entry or part of it): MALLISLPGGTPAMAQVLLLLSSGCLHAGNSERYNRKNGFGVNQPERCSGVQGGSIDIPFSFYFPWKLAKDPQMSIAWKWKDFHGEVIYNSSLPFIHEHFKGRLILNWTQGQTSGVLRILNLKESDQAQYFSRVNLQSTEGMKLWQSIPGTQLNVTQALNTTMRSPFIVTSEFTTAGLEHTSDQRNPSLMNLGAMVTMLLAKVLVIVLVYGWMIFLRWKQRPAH
PILRa (Mus musculus), Q2YSF3, sequence (Q2YSF3 entry or part of it): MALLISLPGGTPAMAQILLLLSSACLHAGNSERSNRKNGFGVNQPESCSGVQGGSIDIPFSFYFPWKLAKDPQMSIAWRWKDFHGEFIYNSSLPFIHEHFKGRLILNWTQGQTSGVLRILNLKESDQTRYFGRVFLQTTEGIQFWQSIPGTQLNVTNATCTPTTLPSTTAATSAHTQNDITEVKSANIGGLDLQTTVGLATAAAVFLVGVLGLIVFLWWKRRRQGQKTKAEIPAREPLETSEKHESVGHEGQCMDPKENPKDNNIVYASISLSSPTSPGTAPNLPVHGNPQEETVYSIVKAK
Avaren (Actinomycete K97), sequence (chain, as listed by the source): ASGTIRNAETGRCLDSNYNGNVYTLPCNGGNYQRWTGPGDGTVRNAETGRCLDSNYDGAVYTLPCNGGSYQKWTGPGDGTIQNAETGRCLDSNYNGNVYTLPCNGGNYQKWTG
6RG (Lolium perenne), sequence (chain, as listed by the source): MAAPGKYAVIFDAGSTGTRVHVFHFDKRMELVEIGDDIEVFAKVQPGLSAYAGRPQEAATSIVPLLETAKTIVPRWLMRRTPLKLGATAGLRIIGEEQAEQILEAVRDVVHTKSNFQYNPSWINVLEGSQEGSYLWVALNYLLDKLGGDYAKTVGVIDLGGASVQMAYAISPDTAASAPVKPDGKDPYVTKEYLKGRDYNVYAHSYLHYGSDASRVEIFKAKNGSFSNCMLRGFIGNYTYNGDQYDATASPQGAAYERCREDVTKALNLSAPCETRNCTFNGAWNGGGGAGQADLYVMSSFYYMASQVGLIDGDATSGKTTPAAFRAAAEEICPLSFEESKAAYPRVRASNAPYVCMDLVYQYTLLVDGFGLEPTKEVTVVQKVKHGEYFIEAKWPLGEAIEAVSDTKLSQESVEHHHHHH
Regenerating Gene IV (Homo sapiens), Q9BYZ8, sequence (Q9BYZ8 whole entry, looked up): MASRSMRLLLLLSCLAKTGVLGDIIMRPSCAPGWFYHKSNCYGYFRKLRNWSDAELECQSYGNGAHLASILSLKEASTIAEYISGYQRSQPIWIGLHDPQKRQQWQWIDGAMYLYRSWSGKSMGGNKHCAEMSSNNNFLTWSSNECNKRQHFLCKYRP
CHI3L1 (Homo sapiens), P36222, sequence (P36222 whole entry): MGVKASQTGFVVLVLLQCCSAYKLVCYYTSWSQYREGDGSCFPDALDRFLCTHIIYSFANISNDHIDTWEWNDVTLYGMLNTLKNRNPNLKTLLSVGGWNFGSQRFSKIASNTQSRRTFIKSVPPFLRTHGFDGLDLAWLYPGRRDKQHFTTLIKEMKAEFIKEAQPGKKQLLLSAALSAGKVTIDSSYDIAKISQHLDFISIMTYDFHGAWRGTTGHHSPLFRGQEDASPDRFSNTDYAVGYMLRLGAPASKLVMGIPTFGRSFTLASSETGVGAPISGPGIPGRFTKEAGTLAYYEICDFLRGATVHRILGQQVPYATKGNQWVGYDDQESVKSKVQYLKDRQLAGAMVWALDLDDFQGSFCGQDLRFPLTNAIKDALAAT
Neurocan (Homo sapiens), O14594, sequence (O14594 other isoform, or with tags, fused parts or gaps): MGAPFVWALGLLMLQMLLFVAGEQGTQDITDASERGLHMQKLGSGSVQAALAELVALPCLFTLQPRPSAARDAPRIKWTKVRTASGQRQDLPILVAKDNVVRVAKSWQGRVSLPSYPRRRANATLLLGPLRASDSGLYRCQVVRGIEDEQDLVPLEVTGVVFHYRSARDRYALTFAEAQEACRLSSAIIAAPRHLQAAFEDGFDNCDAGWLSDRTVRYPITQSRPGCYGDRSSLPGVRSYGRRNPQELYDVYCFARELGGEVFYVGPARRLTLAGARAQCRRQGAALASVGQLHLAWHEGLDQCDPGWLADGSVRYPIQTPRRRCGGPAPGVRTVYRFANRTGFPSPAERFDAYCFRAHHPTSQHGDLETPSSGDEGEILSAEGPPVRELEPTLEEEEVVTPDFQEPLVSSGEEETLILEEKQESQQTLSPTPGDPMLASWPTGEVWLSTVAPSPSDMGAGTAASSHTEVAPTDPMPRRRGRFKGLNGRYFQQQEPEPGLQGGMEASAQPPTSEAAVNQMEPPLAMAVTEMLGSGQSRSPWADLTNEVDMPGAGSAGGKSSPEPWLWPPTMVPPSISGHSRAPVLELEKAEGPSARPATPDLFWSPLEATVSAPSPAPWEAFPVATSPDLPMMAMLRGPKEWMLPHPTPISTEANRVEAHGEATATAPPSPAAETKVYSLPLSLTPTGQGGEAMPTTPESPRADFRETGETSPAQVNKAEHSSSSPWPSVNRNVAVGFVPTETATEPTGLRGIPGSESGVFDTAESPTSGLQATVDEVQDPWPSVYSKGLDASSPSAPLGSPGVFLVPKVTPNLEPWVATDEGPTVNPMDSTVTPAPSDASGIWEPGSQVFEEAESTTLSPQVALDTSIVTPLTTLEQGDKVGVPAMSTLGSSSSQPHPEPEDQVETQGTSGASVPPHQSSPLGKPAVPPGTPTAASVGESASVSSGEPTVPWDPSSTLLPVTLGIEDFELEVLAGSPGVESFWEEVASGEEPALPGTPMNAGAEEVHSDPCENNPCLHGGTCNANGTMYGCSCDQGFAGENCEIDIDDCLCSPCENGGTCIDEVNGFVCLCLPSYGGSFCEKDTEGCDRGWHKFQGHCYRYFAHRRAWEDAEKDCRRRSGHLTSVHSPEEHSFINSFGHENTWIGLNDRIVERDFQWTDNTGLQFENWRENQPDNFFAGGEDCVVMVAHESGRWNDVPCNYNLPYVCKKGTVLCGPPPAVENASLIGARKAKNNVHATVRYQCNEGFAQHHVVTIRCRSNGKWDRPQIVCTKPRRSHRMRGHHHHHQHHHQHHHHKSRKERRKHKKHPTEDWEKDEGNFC
SRLC (Mus musculus), Q8VIF6, sequence (Q8VIF6 other isoform, or with tags, fused parts or gaps): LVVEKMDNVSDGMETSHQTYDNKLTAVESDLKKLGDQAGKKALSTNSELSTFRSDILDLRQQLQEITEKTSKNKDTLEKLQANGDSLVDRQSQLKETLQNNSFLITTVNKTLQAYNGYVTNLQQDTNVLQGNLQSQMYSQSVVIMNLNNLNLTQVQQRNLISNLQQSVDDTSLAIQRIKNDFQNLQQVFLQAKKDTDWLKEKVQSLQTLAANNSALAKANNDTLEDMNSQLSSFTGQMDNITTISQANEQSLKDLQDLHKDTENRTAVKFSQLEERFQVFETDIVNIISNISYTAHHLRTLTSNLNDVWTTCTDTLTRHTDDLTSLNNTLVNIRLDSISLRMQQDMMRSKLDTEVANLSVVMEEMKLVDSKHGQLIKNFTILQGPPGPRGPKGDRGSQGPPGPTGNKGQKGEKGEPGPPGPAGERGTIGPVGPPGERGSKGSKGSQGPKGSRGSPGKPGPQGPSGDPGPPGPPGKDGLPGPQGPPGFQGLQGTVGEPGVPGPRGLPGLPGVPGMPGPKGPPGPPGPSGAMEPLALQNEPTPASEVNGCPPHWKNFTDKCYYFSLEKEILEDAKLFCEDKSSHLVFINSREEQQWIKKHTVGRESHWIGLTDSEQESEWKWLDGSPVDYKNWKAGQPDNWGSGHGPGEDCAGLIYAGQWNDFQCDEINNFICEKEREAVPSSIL
Aggrecan (Rattus norvegicus), NP_071526, sequence (chain, as listed by the source): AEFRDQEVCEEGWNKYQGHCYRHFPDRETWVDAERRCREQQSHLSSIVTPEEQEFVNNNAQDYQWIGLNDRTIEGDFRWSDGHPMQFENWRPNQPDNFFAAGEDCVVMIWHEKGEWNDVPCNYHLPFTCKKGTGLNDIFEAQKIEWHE
wLAT-1A (Homo sapiens), Q01650, sequence (Q01650 whole entry): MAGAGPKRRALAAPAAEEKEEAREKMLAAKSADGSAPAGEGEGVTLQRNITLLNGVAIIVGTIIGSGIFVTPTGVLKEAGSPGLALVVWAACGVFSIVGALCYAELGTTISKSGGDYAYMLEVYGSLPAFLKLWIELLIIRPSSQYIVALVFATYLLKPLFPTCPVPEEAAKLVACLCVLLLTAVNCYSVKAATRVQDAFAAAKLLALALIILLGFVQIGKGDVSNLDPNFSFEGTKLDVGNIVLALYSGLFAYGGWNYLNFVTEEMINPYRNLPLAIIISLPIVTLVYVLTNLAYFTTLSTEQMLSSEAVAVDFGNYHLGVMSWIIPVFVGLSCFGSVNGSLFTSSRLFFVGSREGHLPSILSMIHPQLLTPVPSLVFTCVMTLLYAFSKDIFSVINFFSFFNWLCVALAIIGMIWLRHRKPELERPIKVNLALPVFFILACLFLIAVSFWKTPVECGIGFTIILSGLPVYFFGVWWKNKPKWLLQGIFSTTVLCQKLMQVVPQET
6RG (Lolium perenne), B9U140, sequence (B9U140 entry or part of it): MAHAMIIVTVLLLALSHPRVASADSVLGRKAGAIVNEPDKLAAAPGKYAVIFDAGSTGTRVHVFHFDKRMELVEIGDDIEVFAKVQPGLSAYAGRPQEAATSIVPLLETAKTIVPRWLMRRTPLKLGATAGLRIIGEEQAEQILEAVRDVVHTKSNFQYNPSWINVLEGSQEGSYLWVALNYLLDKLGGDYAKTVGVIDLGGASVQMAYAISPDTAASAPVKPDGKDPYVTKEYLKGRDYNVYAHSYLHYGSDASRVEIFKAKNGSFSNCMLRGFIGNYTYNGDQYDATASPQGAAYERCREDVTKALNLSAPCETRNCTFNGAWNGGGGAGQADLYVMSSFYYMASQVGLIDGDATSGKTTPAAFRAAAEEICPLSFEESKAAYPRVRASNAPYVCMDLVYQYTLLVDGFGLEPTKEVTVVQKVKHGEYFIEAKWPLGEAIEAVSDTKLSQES

As for wLAT-1A (Homo sapiens), Q01650, the “glycan array binding signal (z-score)” value in [1] is -0.807.
As to PILRb (Mus musculus), Q2YSF2, the “glycan array binding signal (z-score)” value in [2] was 2.37; in test [3] it was 0.151; in test [4], 11.4; in [5], -0.235; in test [6], -0.137; in [7] it was 3.94.
In the case of Aggrecan (Rattus norvegicus), NP_071526, in [8], the “glycan array binding signal (z-score)” value was -0.088.
Take CHI3L1 (Homo sapiens), P36222: the “glycan array binding signal (z-score)” value in test [9] is -0.116; in [7], -0.1.
As for 6RG (Lolium perenne), the entries for the “glycan array binding signal (z-score)” value in [10] and in test [11] were -0.204 and -0.033, respectively.
As for “Regenerating Gene IV (Homo sapiens), Q9BYZ8”, the entries for the “glycan array binding signal (z-score)” value in test [12] and in [11] were 3.23 and 0.024, respectively.
As for 6RG (Lolium perenne), B9U140, the “glycan array binding signal (z-score)” value in test [12] turned out to be 0.291.
For SRLC (Mus musculus), Q8VIF6, the “glycan array binding signal (z-score)” value in [1] is -0.208; in [8] it was -0.233.
With Siglec-8 (Homo sapiens), Q9NYZ4, the “glycan array binding signal (z-score)” value is -0.157 in test [13]; 0.008 in [14]; -0.235 in [12] (mutation: R125K); 2.31 in test [15] (mutation: R125K); 0.008 in test [6]; -0.066 in test [16].
On to PILRa (Mus musculus), Q2YSF3, for which the “glycan array binding signal (z-score)” value in test [17] was -0.134; in test [10], 1.82; in test [4] it was 1.77; in test [5], -0.097; in test [18], -0.185; in test [7], 0.044.
MpAFP RI GFP (Marinomonas primoryensis): the “glycan array binding signal (z-score)” value in test [14] was -0.023; in test [15], -0.23.
For Neurocan (Homo sapiens), O14594, the results for the “glycan array binding signal (z-score)” value in [3] and in test [7] were 2.6 and 0.513, respectively.
With Avaren (Actinomycete K97), the “glycan array binding signal (z-score)” value in test [5] was -0.134; in test [19], -0.124; in test [20] it was -0.036.
